Hits are enriched below; roughly 2.3% of the tested compounds scored in any of these assays.
A549 tox: Nrf2 qHTS screen for inhibitors: counterscreen for cytotoxicity; A549 ARE-Fluc cells, CellTiter-Fluor viability, 18-24 h; Potency, µM (highest dose often 46 µM), inactives show top-dose activity change, negative = cytotoxicity, usual class: inhibitors; hit rate 0.16% among 390,000; AID 504648, 2011; note: % is set by controls: 0 for no effect and ±100 for the full control effect
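A549 ARE_Fluc cells in 5% FBS OPTI-MEM were exposed to compounds in concentration-response for 18-24 h at 37 deg C. Viability was read by CellTiter-Fluor fluorescence (Ex 405/Em 525) after 30 min, before the luciferase read.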
Nrf2 ARE act: qHTS of Nrf2 Activators. AREc32 ARE-luciferase reporter (MCF7-derived line), luminescence, 24 h. Potency, µM (series often up to 46.1 µM), without a hit: at the top dose activation, hits mostly activators. hit rate 0.31% among 410,000. AID 624171, 2012; note: % of control where 0% means no effect; nearly all actives have a fitted effect of over 65% in size
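Luciferase luminescence (Steady-Glo, 30 min at room temperature) served as the read-out of ARE activation in AREc32 cells treated with compounds for 24 hr at 37 deg C.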
Rango dissoc inh: qHTS Assay for Inhibitors of RanGTP induced Rango (Ran-regulated importin-beta cargo) - Importin beta complex dissociation; Snurportin-1 (Homo sapiens) + GTP-binding nuclear protein Ran (Homo sapiens) + Importin …; Biochemical FRET Rango-importin beta, RanGTP-induced dissociation; Potency, µM (top dose mostly 46.1 µM), for the others: top-dose activity change, negative = inhibition; hit rate 0.071% among 340,000; calls by dose curve; note: % of control where 0% means no effect; nearly all actives have a fitted effect of over 45% in size
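Two FRET readings bracket the reaction: one 5 min after compound meets Rango–importin beta, another 45 min after RanGTP-RCC1 (0.6 uM Ran, 0.2 uM RCC1, 2 mM GTP) is added. Only the second defines inhibition.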
Rango complex inh: qHTS Assay for Inhibitors of Rango (Ran-regulated importin-beta cargo) - Importin beta complex formation. Importin subunit beta-1 (Homo sapiens), Q14974. Rango CFP/YFP FRET sensor + importin beta, 45 min. Potency, µM (top dose mostly 92.2 µM), for inactives: at the highest dose inhibition of complex formation. hit rate 0.031% among 340,000. AID 540263, 2011; calls by dose curve;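 note: 0% = DMSO wells and 100% = buffer wells lacking importin beta; nearly all actives have a fitted effect of over 15% in size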
Target sequence (Q14974 whole entry, looked up): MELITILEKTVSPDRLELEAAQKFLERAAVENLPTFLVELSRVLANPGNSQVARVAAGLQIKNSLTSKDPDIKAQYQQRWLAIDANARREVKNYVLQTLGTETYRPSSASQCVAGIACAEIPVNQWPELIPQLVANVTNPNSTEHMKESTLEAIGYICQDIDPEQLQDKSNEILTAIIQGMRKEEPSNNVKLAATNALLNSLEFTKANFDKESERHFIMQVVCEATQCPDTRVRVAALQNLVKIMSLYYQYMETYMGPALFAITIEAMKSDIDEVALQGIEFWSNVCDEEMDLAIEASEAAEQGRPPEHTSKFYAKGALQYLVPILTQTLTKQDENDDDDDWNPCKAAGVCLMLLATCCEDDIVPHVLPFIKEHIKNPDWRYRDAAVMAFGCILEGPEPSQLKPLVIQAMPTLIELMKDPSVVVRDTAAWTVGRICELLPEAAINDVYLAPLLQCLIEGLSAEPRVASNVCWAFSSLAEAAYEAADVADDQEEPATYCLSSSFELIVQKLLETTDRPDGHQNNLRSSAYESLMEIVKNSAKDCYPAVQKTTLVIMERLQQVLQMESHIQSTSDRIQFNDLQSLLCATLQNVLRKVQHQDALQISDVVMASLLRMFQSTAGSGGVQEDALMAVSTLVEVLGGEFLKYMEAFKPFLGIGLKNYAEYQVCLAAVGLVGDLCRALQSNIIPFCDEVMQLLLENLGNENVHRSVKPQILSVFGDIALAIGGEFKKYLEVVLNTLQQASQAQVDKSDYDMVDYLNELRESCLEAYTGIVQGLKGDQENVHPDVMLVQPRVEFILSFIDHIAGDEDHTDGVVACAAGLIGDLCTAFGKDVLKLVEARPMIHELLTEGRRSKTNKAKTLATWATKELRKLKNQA
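FRET biosensor (snurportin 1 IBB flanked by EYFP and cerulean), 50 nM, with compound 5 min, then 0.125 microM importin beta in PBS, 1 mM DTT, 0.02% Tween-20, 0.1% BSA. CFP/YFP ratio read after 45 min at room temperature; pre-read flags interference.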
Nrf2 inh: Nrf2 qHTS screen for inhibitors; A549 ARE-Fluc reporter, luciferase luminescence, 18-24 h; Potency, µM (titrated, usually from 46 µM), for the others: at the highest dose activity change, negative = inhibition, actives largely listed as inhibitors; hit rate 2.1% among 360,000; AID 504444, 2011; note: % is set by controls: 0 for no effect and ±100 for the full control effect; nearly all actives have a fitted effect of over 60% in size
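Nrf2 activity is the BugLite luminescence, read 15 min after reagent at room temperature, following CellTiter-Fluor cytotoxicity readout (30 min, 37C). Compound titrations were applied for 18-24 h to 5000 A549 ARE_Fluc cells/well in 5% FBS OPTI-MEM.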
* marks the source's active call; other numbers are inactive results; ? = inconclusive; nt = no result shown. Unless noted, calls come from the whole dose curve; as a rule, active = well fitted curve in the direction sought with a large enough effect; inconclusive = small, poorly fitted or top-dose-only effect, or another doubt; inactive = no such curve, though single readings can be large; an effect the other way counts as inactive or inconclusive. Potency is the fitted concentration of half-maximal effect.

SMILES	A549 tox	Nrf2 ARE act	Rango dissoc inh	Rango complex inh	Nrf2 inh
Cc1cc(Sc2nnc(/N=C/N(C)C)s2)c2ccccc2n1	-14%	-4%	18%	1%	7.3µM*
CN(Cc1ccco1)C(=O)c1ccc2c(c1)N(Cc1ccccc1F)C(=O)c1ccccc1S2	-28%	0%	nt	nt	nt
O=S(=O)(c1ccccc1)c1nc(NCc2ccccc2)sc1Cl	-4%	1%	-4%	0%	?
CN(C)c1ccc(/C=C/c2cccc[n+]2[O-])cc1	-6%	0%	?	?	10%
O=C(Cc1ccc(F)cc1)Nc1nc(-c2ccc(F)c(F)c2)cs1	-29%	9%	-5%	3%	23µM*
Cc1cc(N2CCCC2=O)cc(C)c1S(=O)(=O)NCCOc1ccc(C(C)(C)C)cc1	-16%	0%	-5%	1%	?
Nc1c(C(=O)c2ccccc2)sc(Nc2ccccc2)c1S(=O)(=O)c1ccccc1	-21%	0%	1%	?	?
COc1cccc(CN(C)C(=O)c2cccc(S(=O)(=O)N3CCN(c4ccc(F)cc4)CC3)c2)c1OC	?	0%	10%	0%	8.2µM*
O=c1c2ccccc2nc(-c2ccccc2)n1Cc1ccc(Cl)cc1	0%	-1%	-18%	-5%	15%
CCO/C=C1\C(=O)N(c2ccccc2)C(=O)c2ccccc21	0%	-1%	13µM*	?	-1%
CC1(c2ccccc2Cl)NC(=O)N(CC(=O)NCc2ccc3c(c2)OCO3)C1=O (centres undefined)	5%	0%	-4%	0%	-4%
Cc1ccc(C(=O)NCc2ccco2)cc1S(=O)(=O)Nc1cccc(Cl)c1	-12%	3%	-16%	-1%	23µM*
Cc1cccc(NC(=O)c2ccc(S(=O)(=O)NCc3cccnc3)cc2)c1	-18%	0%	-4%	0%	12µM*
CSC1=NC(C)(C)C=C(/C=C/c2ccc(Cl)cc2Cl)N1	3%	25µM*	-8%	0%	16%
Cc1cccc(Nc2nc(N)c([N+](=O)[O-])c(N3CCCC(C)C3)n2)c1 (centres undefined)	-18%	4%	-14%	-3%	16µM*
CCCCCC(=O)NNC(=S)NC(=O)c1cccc([N+](=O)[O-])c1	-3%	0%	-3%	-1%	4%
Cc1ccc(CN2CC(C(=O)NCCC3=CCCCC3)CC2=O)cc1 (centres undefined)	5%	0%	-2%	7%	2%
Cc1cc(N/N=C/c2ccccc2O)c2ccccc2n1	-22%	1%	?	?	18µM*
CCCCCCCC#Cc1ccccc1/C=N/S(=O)c1ccc(C)cc1 (centres undefined)	5%	9%	5%	-2%	16%
O=C(OCC#CCSc1nnc(-c2cccc3ccccc23)o1)c1ccc(SC(F)(F)F)cc1	2%	nt	nt	nt	-10%
COc1cc(C(=O)Nc2ccc3c(c2)N(C(=O)CN2CCN(C)CC2)c2ccccc2CC3)cc(OC)c1OC	-15%	7%	7%	0%	-5%
Clc1ccc2ccc3cccnc3c2n1	-12%	0%	0%	0%	-16%
O=C(NNC(=O)C12CC3CC(CC(C3)C1)C2)c1ccccn1	?	?	-6%	5%	21µM*
C[C@]12CCC(=O)C=C1[C@H](O)C[C@@H]1[C@@H]2[C@@H](O)C[C@@]2(C)[C@H]1CC[C@]2(O)C(=O)CO	-1%	0%	-2%	-4%	7%
C1=C(c2ccccc2)Nc2ncnn2C1c1ccccc1 (centres undefined)	-2%	7.1µM*	?	?	12%
SMILES	A549 tox	Nrf2 ARE act	Rango dissoc inh	Rango complex inh	Nrf2 inh
CCCCc1c(C)nc2c(-c3ccc(OC)cc3)c(C)[nH]n2c1=O	-16%	2%	nt	nt	21µM*
COC(=O)c1ccsc1NC(=O)CCS(=O)(=O)c1ccccc1	-3%	13µM*	16%	3%	-15%
O=C(Nc1ccc(Oc2c(F)c(F)c(F)c(F)c2F)cc1)OC1CCN2Cc3ccccc3N=C12 (centres undefined)	21µM*	23%	1%	3%	23µM*
CC(=O)Nc1cc[n+](C(C)C(=O)c2ccc(Cl)cc2)cc1 (centres undefined)	1%	0%	-1%	-2%	-18%
CC(Nc1ccccc1N1CCCCC1)C(=O)N1CCc2ccccc21 (centres undefined)	-9%	0%	-6%	-4%	9.2µM*
CCc1nc(C)cn1S(=O)(=O)c1cc(Br)ccc1OC	?	0%	2%	5%	23µM*
Cc1ccc(C)c(CNC(=O)CN2C(=O)CSc3ccc(S(=O)(=O)N(C)C)cc32)c1	5%	1%	nt	nt	25%
Cc1ccc(NC(=O)CSc2ncc3c(n2)-c2ccc(Cl)cc2N(C)S3(=O)=O)cc1F	-2%	1%	nt	nt	?
O=C(CCCSc1nc2ccccc2s1)NCc1ccco1	-9%	24%	4%	2%	5%
CCOC(=O)c1ccc(NC(=O)c2ccc(CN3C(=O)CCn4nc(C)cc43)cc2)cc1	11%	1%	nt	nt	?
COc1ccc(Cl)cc1NC(=O)c1ncn(-c2ccccc2)n1	-6%	8.9µM*	nt	nt	?
O=C(c1cc(COc2c(F)cccc2F)on1)N1CCC(c2ccncc2)CC1	-19%	3%	21%	-1%	7.3µM*
Cc1ccc(NC(=O)C(=O)NCC(c2cccnc2)N2CCOCC2)cc1C (centres undefined)	?	0%	nt	nt	?
O=C(COC(=O)c1cccc2c1C(=O)c1ccccc1C2=O)NC1CCCCC1	-21%	0%	-3%	9%	?
COc1ccc(C2c3ccc(OCc4ccccc4)cc3Oc3ncn(CCN4CCOCC4)c(=N)c32)cc1OC (centres undefined)	-7%	nt	nt	nt	?
COc1cc(NC(=O)c2cc3c(s2)-c2ccccc2OC3)cc(OC)c1OC	-11%	-5%	nt	nt	21µM*
O=C1c2cccc3cc([N+](=O)[O-])cc(c23)C(=O)N1/N=C/c1ccc(O)cc1O	23µM*	28%	4%	14%	?
CN(C(=O)c1ccc(NC(=O)Cc2ccc(NC(=O)C3CCCN(C(=O)CCc4ccccc4)C3)cc2)cc1)C1CC1 (centres undefined)	-11%	4%	-7%	-10%	12µM*
Cn1c(=O)c2c(nc(NCc3ccc4c(c3)OCO4)n2Cc2ccc(F)cc2)n(C)c1=O	-27%	0%	6%	-2%	23µM*
